In PubChem BioAssay (Tox21):
Records with an inconclusive call do not appear. Active and inactive are the calls of the source. Unless noted, calls come from the whole dose curve; as a rule, active = well fitted curve in the direction sought with a large enough effect in the repeat runs; inconclusive = weak or mixed curves; inactive = no such curve, though single readings can be large; an effect the other way counts as inactive or inconclusive.

Tests used:
[1] = qHTS assay to identify small molecule agonists of the estrogen receptor beta (ER-beta) signaling pathway - cell viability counter screen (AID 1259380); note: nearly all actives have a fitted effect of over 30% in size; note: potency is the fitted concentration of half-maximal effect
Procedure, shortened: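 Cell viability counter screen: CellTiter-Glo luminescence (30 min, room temperature) measured in the same wells as the beta-lactamase readout, after 16 hr compound exposure at 37C of ER-beta-bla HEK293T cells in 2% charcoal-stripped FBS medium.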

[2] = biological target: Estrogen receptor (Homo sapiens) (UniProt P03372); assay: qHTS assay to identify small molecule agonists of the estrogen receptor alpha (ER-alpha) signaling pathway in the presence of an antagonist (AID 1259383; calls by dose curve; note: top concentration of the series differs between compounds; nearly all actives have a fitted effect of over 15% in size)
Procedure, shortened: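 Agonist-mode confirmation run in the presence of 10.0nM (final) ICI-182,780 antagonist. The reporter was ERE-driven luciferase in VM7Luc4E2 cells, grown in charcoal-stripped serum. Cells were exposed to 15-concentration compound series for 22hr, then ONE-Glo luminescence was read.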

[3] = qHTS assay to identify small molecule agonists or antagonists of the thyroid stimulating hormone receptor (TSHR) signaling pathway - wild type cell line counter screen (AID 1259384; calls by dose curve)
Procedure, shortened: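 Wild-type Hek293 cells, 800/well, 18 h at 37C, then compound with Ro20-1724 for 30 min RT. cAMP by HTRF (cAMP-d2/anti-cAMP cryptate), 1 h RT, fluorescence read. 15 concentrations, triplicates.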

[4] = qHTS assay to identify small molecule agonists of the estrogen receptor alpha (ER-alpha) signaling pathway in the presence of an antagonist - cell viability counter screen (AID 1259386); note: nearly all actives have a fitted effect of over 30% in size; note: potency is the fitted concentration of half-maximal effect
Procedure, shortened: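 Compounds tested at 15 concentrations for 22 h at 37C alongside 10.0nM (final) ICI-182,780 antagonist, in VM7Luc4E2 cells grown in phenol red-free, charcoal-stripped medium. Viability read by CellTiter-Fluor fluorescence after 1 h reagent incubation.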

[5] = qHTS assay to identify small molecule antagonists of the TGF-beta/Smad signaling pathway - cell viability counter screen (AID 1346824); note: nearly all actives have a fitted effect of over 50% in size
Procedure, shortened: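 SBE-bla HEK 293T cells, incubated overnight, then compound plus 0.25 ng/mL TGF-beta1 (stock added) for 5 hr at 37 C. Viability was read in the same wells by CellTiter-Glo luminescence after 30 min at room temperature.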

[6] = qHTS assay to identify small molecule agonists of the TGF-beta/Smad signaling pathway - cell viability counter screen (AID 1346829); note: top concentration of the series differs between compounds; nearly all actives have a fitted effect of over 45% in size
Procedure, shortened: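 Here the cytotoxicity of library compounds is measured in SBE-bla HEK 293T cells treated for 5 hr, using CellTiter-Glo added to wells already read for the beta-lactamase reporter.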

[7] = biological target: Thyrotropin-releasing hormone receptor (Homo sapiens) (UniProt P34981); assay: qHTS assay to identify small molecule antagonists of the thyrotropin-releasing hormone receptor (TRHR) signaling pathway (AID 1346877; active = well fitted inhibition curve with a large enough effect in the repeat runs, not every such curve was filed as active; note: series mostly up to about 51 µM)
Procedure, shortened: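 Antagonist mode: after a 5 min room-temperature compound exposure, cells were stimulated with 1 nM (final) TRH. Dye-loaded TRHR-HEK293 cells were used, and calcium-dependent fluorescence was followed for 3 min, with 15-point titrations run in triplicate.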

[8] = biological target: Thyrotropin-releasing hormone receptor (Homo sapiens) (UniProt P34981); assay: qHTS assay to identify small molecule agonists of the thyrotropin-releasing hormone receptor (TRHR) signaling pathway (AID 1346891; calls by dose curve; note: series mostly up to about 58 µM)
Procedure, shortened: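 Screening of agonists relied on calcium signalling in HEK293 cells expressing human TRHR: dye loading 2 h at 37 °C preceded compound addition and a 3-min fluorescence time course.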

[9] = Caspase-3/7 induction in HepG2 cells by small molecules, qHTS assay (AID 1346978); note: nearly all actives have a fitted effect of over 15% in size
Procedure, shortened: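 Wild-type HepG2 cells, 2,000/well, settled 5 hr at 37 C and 5% CO2, then compound-treated for 17 hr; caspase-3/7 activity read by luminescent Caspase-Glo 3/7 after 30 min at room temperature.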

[10] = biological target: Thyrotropin receptor (Homo sapiens) (UniProt P16473); assay: qHTS assay to identify small molecule antagonists of the thyroid stimulating hormone receptor (TSHR) signaling pathway (AID 1259385; calls by dose curve; note: nearly all actives have a fitted effect of over 20% in size; note: potency is the fitted concentration of half-maximal effect)
Procedure, shortened: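 TSHR-HEK293 cells (800/well) plated 18 h, then compounds with Ro20-1724 and TSH at 1.5 ng/mL final, 30 min at room temperature. cAMP quantified by HTRF (cAMP-d2/anti-cAMP-cryptate, 1 h); 15 concentrations in triplicate.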

[11] = biological target: Progesterone receptor (Homo sapiens) (UniProt P06401); assay: qHTS assay to identify small molecule agonists of the progesterone receptor (PR) signaling pathway (AID 1346784; calls by dose curve; note: nearly all actives have a fitted effect of over 30% in size)
Procedure, shortened: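 Compounds were tested for PR agonism in HEK 293T cells bearing a beta-lactamase gene under UAS control. Treatment lasted 16 hr at 37C; signal came from fluorescence of a FRET substrate.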

[12] = Human pregnane X receptor (PXR) small molecule agonists, qHTS cell viability counter screen (AID 1346977); note: nearly all actives have a fitted effect of over 50% in size; note: potency is the fitted concentration of half-maximal effect
Procedure, shortened: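 Tox21 qHTS format; PXR-Luc HepG2, 2,000/well, charcoal-stripped FBS 5%. Cpd exposure 24hr. Read: CellTiter-Fluor fluorescence, multiplexed with luciferase.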

[13] = Caspase-3/7 induction in CHO-K1 cells by small molecules, qHTS cell viability counter screen (AID 1346979); note: nearly all actives have a fitted effect of over 35% in size; note: potency is the fitted concentration of half-maximal effect
Procedure, shortened: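 CellTiter-Fluor viability check, qHTS format: wild-type CHO-K1, 16hr compound treatment, 1hr reagent incubation, fluorescence read.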

[14] = qHTS assay to identify small molecule antagonists of the estrogen receptor beta (ER-beta) signaling pathway - cell viability counter screen (AID 1259382); note: nearly all actives have a fitted effect of over 55% in size; note: potency is the fitted concentration of half-maximal effect
Procedure, shortened: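 Cytotoxicity was measured in the same wells by CellTiter-Glo luminescence after 30 min at room temperature. Cells were ER-beta-bla HEK293T in charcoal-stripped serum, given compound together with 1 nM E2 and incubated 16 h at 37C.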

[15] = qHTS assay to identify small molecule antagonists of the progesterone receptor (PR) signaling pathway - cell viability counter screen (AID 1346798); note: nearly all actives have a fitted effect of over 50% in size; note: potency is the fitted concentration of half-maximal effect
Procedure, shortened: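 Following a 4 hr attachment, PR-UAS-bla HEK293T cells in charcoal-stripped FBS medium were exposed to compounds with R5020 for 16 hr; CellTiter-Glo was added and luminescence read after 30 min at room temperature.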

[16] = biological target: Progesterone receptor (Homo sapiens) (UniProt P06401); assay: qHTS assay to identify small molecule antagonists of the progesterone receptor (PR) signaling pathway (AID 1346795; active = well fitted inhibition curve with a large enough effect in the signal ratio in the repeat runs, not every such curve was filed as active; the % refers to the signal ratio; note: potency is the fitted concentration of half-maximal effect)
Procedure, shortened: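 In HEK293T cells bearing the PR-UAS-bla reporter, compound effects on promegestone-driven (1 nM) beta-lactamase expression are assessed after 16 hr using a fluorescent FRET substrate incubated 2 hr at room temperature.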

[17] = qHTS assay to identify small molecule agonists of the progesterone receptor (PR) signaling pathway - cell viability counter screen (AID 1346799; calls by dose curve; note: nearly all actives have a fitted effect of over 45% in size)
Procedure, shortened: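 Here, 3,000 PR-UAS-bla HEK293T cells per well were treated with compounds for 16 hr after a 6 hr preincubation at 37C and 5% CO2; cell viability is the CellTiter-Glo luminescence signal.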

[18] = qHTS assay to identify small molecule agonists of the TGF-beta/Smad signaling pathway (AID 1346859; active = well fitted activation curve with a large enough effect in the signal ratio in the repeat runs, not every such curve was filed as active; the % refers to the signal ratio; note: series mostly up to about 77 µM)
Procedure, shortened: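 Each well held 4,000 SBE-bla HEK 293T cells incubated overnight before compound addition; 5 hr later the cleavable FRET substrate went on for 2 hr at room temperature, and fluorescence was read at two emissions.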

[19] = biological target: Androgen receptor (Homo sapiens) (UniProt P10275); assay: qHTS assay to identify small molecule agonists of the androgen receptor (AR) signaling pathway in the presence of an antagonist (AID 1259381; calls by dose curve; note: nearly all actives have a fitted effect of over 15% in size)
Procedure, shortened: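 Agonist-mode confirmation run against 3.0 uM final nilutamide: compounds titrated at 15 concentrations onto MDA-kb2 MMTV-luciferase reporter cells. Luminescence measured with ONE-Glo following 16 hr incubation, 37C, 0% CO2.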

Measured: Potency

Chain of Thyrotropin-releasing hormone receptor (Homo sapiens) (P34981 whole entry, looked up): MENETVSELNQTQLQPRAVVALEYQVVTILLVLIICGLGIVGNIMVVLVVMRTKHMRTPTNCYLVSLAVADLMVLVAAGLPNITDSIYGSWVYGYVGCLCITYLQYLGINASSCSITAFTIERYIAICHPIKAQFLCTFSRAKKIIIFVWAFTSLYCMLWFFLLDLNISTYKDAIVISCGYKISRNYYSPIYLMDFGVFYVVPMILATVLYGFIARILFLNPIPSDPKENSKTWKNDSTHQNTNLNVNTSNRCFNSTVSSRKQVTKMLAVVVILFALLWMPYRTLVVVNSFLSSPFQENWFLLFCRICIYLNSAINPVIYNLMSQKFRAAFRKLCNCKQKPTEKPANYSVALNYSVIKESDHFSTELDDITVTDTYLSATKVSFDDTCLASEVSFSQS
Chain of Progesterone receptor (Homo sapiens) (P06401 whole entry, looked up): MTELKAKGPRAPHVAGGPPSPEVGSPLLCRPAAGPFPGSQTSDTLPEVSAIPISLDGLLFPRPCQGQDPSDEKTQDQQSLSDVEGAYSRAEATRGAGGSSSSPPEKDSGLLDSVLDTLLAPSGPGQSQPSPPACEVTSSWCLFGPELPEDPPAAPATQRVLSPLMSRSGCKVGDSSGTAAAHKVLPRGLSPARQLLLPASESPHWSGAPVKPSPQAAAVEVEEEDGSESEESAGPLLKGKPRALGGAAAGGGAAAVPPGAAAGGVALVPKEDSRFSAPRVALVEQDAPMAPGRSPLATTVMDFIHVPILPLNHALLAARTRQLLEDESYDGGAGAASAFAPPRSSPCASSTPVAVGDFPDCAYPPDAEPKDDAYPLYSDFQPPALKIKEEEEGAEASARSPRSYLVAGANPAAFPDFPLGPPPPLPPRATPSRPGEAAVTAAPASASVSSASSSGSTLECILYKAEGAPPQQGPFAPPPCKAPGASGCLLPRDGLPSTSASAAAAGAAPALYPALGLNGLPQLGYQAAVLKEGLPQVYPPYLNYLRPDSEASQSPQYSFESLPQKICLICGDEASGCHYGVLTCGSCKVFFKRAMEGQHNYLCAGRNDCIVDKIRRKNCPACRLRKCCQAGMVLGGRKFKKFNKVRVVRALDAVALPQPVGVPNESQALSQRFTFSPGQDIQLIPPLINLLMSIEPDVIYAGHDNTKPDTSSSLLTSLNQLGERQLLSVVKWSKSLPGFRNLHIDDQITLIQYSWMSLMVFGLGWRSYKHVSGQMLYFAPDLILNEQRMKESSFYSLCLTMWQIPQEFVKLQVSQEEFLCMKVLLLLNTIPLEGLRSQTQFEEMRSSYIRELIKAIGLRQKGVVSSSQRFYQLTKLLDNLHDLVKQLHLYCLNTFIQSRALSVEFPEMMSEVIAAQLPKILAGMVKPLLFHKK
Chain of Estrogen receptor (Homo sapiens) (P03372 whole entry, looked up): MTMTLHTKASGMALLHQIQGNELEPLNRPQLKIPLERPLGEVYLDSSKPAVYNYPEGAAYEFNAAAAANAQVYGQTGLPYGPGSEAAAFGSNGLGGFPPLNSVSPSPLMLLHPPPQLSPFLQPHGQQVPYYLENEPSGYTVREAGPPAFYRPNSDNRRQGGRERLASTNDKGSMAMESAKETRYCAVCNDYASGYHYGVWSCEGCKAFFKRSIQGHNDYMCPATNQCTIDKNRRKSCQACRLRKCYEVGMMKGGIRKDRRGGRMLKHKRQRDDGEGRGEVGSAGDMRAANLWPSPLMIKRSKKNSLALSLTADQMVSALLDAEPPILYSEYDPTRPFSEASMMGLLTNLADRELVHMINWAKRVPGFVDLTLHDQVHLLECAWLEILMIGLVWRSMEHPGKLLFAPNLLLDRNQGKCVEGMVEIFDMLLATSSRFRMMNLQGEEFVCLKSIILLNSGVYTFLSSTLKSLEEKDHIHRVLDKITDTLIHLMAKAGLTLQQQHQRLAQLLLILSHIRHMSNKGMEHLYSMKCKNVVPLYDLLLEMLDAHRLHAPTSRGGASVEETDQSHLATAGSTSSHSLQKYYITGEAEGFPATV
Chain of Thyrotropin receptor (Homo sapiens) (P16473 whole entry, looked up): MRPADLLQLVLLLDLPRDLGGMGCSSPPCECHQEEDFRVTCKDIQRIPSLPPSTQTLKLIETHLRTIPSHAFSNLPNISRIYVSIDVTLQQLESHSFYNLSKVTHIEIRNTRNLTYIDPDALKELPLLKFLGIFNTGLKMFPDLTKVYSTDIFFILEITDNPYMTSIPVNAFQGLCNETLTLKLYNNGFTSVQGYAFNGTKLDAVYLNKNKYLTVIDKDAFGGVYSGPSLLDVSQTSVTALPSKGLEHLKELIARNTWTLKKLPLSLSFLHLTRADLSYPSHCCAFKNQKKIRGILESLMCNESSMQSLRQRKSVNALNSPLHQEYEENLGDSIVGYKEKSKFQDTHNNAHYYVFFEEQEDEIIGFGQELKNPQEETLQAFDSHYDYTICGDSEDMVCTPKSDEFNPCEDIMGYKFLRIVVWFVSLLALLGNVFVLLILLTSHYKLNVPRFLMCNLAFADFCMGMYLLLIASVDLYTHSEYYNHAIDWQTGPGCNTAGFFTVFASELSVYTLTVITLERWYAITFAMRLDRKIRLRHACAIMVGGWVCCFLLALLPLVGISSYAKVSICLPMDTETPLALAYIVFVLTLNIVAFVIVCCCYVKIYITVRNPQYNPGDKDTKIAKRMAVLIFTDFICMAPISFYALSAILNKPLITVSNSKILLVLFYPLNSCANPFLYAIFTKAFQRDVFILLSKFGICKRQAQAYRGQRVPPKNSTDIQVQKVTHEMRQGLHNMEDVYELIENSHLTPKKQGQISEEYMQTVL
Chain of Androgen receptor (Homo sapiens) (P10275 whole entry, looked up): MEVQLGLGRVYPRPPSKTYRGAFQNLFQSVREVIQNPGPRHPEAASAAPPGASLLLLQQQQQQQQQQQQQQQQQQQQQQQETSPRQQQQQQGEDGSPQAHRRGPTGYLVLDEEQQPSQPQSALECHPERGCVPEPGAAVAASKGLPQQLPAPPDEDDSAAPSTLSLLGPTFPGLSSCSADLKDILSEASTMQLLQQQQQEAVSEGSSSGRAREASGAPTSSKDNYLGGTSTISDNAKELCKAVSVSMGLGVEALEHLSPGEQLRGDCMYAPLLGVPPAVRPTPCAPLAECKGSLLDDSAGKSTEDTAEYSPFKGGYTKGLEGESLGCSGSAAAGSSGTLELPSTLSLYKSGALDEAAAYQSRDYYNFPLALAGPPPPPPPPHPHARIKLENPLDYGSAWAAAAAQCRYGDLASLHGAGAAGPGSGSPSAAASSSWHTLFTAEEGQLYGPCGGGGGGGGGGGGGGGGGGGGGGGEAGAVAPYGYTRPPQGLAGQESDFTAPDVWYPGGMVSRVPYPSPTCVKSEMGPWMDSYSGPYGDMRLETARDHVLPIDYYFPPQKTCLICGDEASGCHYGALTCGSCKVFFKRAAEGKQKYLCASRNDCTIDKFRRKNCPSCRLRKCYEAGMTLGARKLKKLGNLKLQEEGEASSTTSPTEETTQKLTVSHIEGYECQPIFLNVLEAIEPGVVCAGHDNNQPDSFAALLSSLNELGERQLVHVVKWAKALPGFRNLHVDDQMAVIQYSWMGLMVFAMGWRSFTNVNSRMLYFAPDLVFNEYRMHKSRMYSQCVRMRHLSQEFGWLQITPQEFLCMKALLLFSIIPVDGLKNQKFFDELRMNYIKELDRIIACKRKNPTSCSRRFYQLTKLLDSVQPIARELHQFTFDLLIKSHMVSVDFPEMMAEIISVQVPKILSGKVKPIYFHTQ

c1ccc(-c2ccccc2-c2ccccc2)cc1
active: [1] 68.6 µM
inactive: [2] | [3] | [4] | [5] | [6] | [7] | [8] | [9]

c1ccc2occc2c1
inactive: [2] | [3] | [10] | [4] | [11] | [5] | [6] | [7] | [8] | [12] | [9] | [13]

Cc1c(Cl)c(=O)oc2cc(O)ccc12
inactive: [1] | [14] | [3] | [10] | [15] | [5] | [6] | [7] | [8] | [9]

O=C(Nc1ccccc1)c1cc(Cl)ccc1O
active: [4] 15.4 µM | [16] 24.3 µM | [12] 12.2 µM | [13] 17.2 µM
inactive: [2] | [3] | [10] | [7] | [8] | [9]

CC(c1cc(C(C)(C)C)cc(C(C)(C)C)c1O)c1cc(C(C)(C)C)cc(C(C)(C)C)c1O
inactive: [1] | [2] | [3] | [10] | [4] | [11] | [16] | [15] | [17] | [5] | [6] | [18] | [7] | [8] | [12] | [9]

CCCC(=O)c1cc(O)c(O)cc1O
inactive: [19] | [14] | [2] | [5] | [6] | [7] | [9]
active: [4] 30.6 µM | [12] 44.7 µM | [13] 51.4 µM

O=C1Cc2ccccc2C1
inactive: [15] | [7] | [8]
active: [13] 68.6 µM

CCCCCCCC1CCC(=O)O1 (stereo unspecified)
inactive: [15]

O=C(N[C@H](CO)[C@H](O)c1ccc([N+](=O)[O-])cc1)C(Cl)Cl
inactive: [14] | [2] | [3] | [10] | [4] | [11] | [5] | [6] | [18] | [12] | [9] | [13]

CO[Si](OC)(c1ccccc1)c1ccccc1
inactive: [1] | [2] | [3] | [10] | [4] | [11] | [17] | [5] | [6] | [18] | [7] | [8] | [12] | [9]

CCOC(=O)[C@H](C)O
inactive: [1] | [2] | [4] | [11] | [16] | [15] | [17] | [5] | [6] | [18] | [12] | [9] | [13]

CCCCC/C=C\C=C\C(=O)OCC
active: [1] 50.6 µM | [13] 63.7 µM
inactive: [2] | [10] | [4] | [11] | [16] | [15] | [17] | [5] | [6] | [18] | [7]

O=S(=O)(c1ccc(OCc2ccccc2)cc1)c1ccccc1O
active: [16] 48.6 µM | [12] 61.1 µM | [13] 43.3 µM
inactive: [19] | [2] | [3] | [5] | [6] | [18] | [9]

CN1CCN(CCCN2c3ccccc3Sc3ccc(C(F)(F)F)cc32)CC1
inactive: [3] | [5] | [6] | [9]
active: [1] 15 µM | [14] 21.1 µM | [10] 26.6 µM | [15] 26.6 µM | [12] 23.7 µM | [13] 33.5 µM

COc1cc(OC)nc(NC(=O)NS(=O)(=O)Nc2ccccc2C(=O)N(C)C)n1
inactive: [1] | [14] | [2] | [10] | [4] | [11] | [16] | [17] | [5] | [6] | [18] | [7] | [8] | [12] | [9] | [13]

COc1cccc(-c2ccc(/C=C\CN3CCCCCC3)cc2Cl)c1
active: [12] 48.3 µM
inactive: [2] | [3] | [4] | [11] | [15] | [17] | [5] | [18] | [7] | [8]
